Results: PubChem BioAssay (NCATS)
“And” between values parts separate entries of the source, which are not always exact repeats. Equal values may be shown once. Inconclusive results are not listed. The source made the active and inactive calls. Unless noted, no rule for the calls is given here.

Columns and labels:
[1] = qHTS assay for cell viability of the p53RE-bla HCT-116 cell line (AID 743292; active = well fitted cell-killing curve with a large enough effect; also: % is scaled to controls: 0 for no effect and ±100 for the full control effect; nearly all actives have a fitted effect of over 55% in size)
Outline: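 In this qHTS counter-screen, metabolically competent p53RE-bla HCT-116 cells were counted via their ATP content. Compounds were applied for 16 h at 37 C and luciferase-coupled luminescence was measured.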

[2] = molecular target: Nuclear receptor subfamily 1 group I member 2 (Rattus norvegicus) (UniProt Q9R1A7); assay: qHTS assay for small molecule activators of the rat pregnane X receptor (rPXR) signaling pathway (AID 651751); conditions: rPXR reporter cells, luciferase (One-Glo), 24 h; also: 0% is about no effect
Nuclear receptor subfamily 1 group I member 2 (Rattus norvegicus), sequence (Q9R1A7 whole entry, looked up): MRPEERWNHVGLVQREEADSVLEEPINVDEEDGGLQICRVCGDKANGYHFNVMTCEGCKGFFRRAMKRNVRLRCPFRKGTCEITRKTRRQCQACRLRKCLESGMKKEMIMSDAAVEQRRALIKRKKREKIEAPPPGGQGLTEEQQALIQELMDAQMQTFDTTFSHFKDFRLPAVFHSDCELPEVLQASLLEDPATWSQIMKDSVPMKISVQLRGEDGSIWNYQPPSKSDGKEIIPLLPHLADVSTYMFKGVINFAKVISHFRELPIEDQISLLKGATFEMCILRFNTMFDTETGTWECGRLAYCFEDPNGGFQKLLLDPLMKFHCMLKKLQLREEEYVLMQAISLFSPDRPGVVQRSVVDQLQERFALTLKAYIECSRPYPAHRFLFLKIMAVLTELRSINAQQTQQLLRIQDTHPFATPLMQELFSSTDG

[3] = qHTS assay for small molecule activators of the human pregnane X receptor (PXR) signaling pathway (AID 720659); also: 0% is about no effect

CC(C)Nc1ccccc1
inactive: Potency [1] | max response [2] 4.55% | outcome [3]

c1ccc2c(c1)ccc1ncccc12
inactive: Potency [1] | max response [2] 10.2% | outcome [3]

CCCCC(CC)COC(=O)CCCCC(=O)OCC(CC)CCCC (stereo not given)
inactive: Potency [1] | max response [2] 3.13% and -1.3% | outcome [3]

NC(=O)CCCCC(N)=O
inactive: Potency [1] | max response [2] 1.18% | outcome [3]

C=CCn1c(=O)n(CC=C)c(=O)n(CC=C)c1=O
inactive: Potency [1] | max response [2] 4.89% | outcome [3]

CO[Si](CCCNCCC[Si](OC)(OC)OC)(OC)OC
inactive: Potency [1] | max response [2] 4.59% | outcome [3]

CCOC(=O)OCC
inactive: Potency [1] | max response [2] -3.24% | outcome [3]

Cc1ccc(C)c(O)c1
inactive: Potency [1] | max response [2] 4.49% | outcome [3]

O=C(O)CNC(=O)c1ccc(CO)o1
inactive: Potency [1] | max response [2] -7.08% | outcome [3]

ClCCl
inactive: Potency [1] | max response [2] 1.89% | outcome [3]

O=C1C=CCCC1
inactive: Potency [1] | max response [2] 0.149% | outcome [3]

CC(=O)OCc1ccco1
inactive: Potency [1] | max response [2] -1.61% | outcome [3]

CC1CCC2CC1C2(C)C (stereo not given)
inactive: Potency [1] | max response [2] -2.72% | outcome [3]

Cc1ccc(C)o1
inactive: Potency [1] | max response [2] -1.6% | outcome [3]

CC(C)Cc1nccs1
inactive: Potency [1] | max response [2] 7.57% | outcome [3]
